Assay results reported in PubChem BioAssay (NCI).
Compounds without any hit were thinned out: in the full panel of roughly 83,000, 20% have a hit.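 Assay: single dose, 48 h. Readout: percent growth (0 = no net growth; negative = cell death). Active: <10.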 The source made the active and inactive calls.

system: MDA-MB-468 breast; assay: NCI-60 one-dose screen, 48 h (100 = growth as untreated, 0 = no growth, -100 = all killed); settings: 10 µM unless noted

Structure (SMILES)	growth
CC(C)=C[C@@H]1c2c(c3ccccc3n(C)c2=O)O[C@H]2c3c(c4ccccc4n(C)c3=O)OC(C)(C)[C@@H]12	61.4% (inactive)
C#Cc1ccc(NC(=O)Cc2ccc(/C=C/C(=O)c3nccn3C)cc2)cc1	33.8% (inactive)
NC1CCC(Nc2nc(NCc3ccc(-c4ccco4)nc3)c3ncn(C4CCCC4)c3n2)CC1 (stereo not drawn)	-54.3% (active)
NC1=NC(c2cccc(Br)c2)c2sc3ccc(Cl)cc3c2N1 (stereo not drawn)	87.4% (inactive)
COc1cc(-c2nc3cc(Cl)c(Cl)cc3[nH]2)ccc1OCC(=O)N=Nc1c(O)[nH]c2ccccc12	-86.3% (active)
COC(=O)Nc1nc2ccc(Sc3ccccc3)cc2[nH]1	-3.91% (active)
Oc1c(CCl)cc(Cl)cc1Cc1cc(Cl)cc(Cc2cc(Cl)cc(CCl)c2O)c1O	18.8% (inactive)
CC1(O)CCC(Nc2cc(-c3ccc(C(F)(F)F)cc3)c(C#N)c3nc4ccccc4n23)CC1 (stereo not drawn)	86.8% (inactive)
O=C(/C=C/c1ccc(Cl)nc1)c1ccc(Cl)cc1Cl	91.5% (inactive)
CC(C)=CCC/C(C)=C/CC/C(C)=C/CSC[C@H](NC(=O)CCCCCN1CCN(C)CC1)C(=O)NC1CCCCCC1	48.2% (inactive)
O=C(N/N=C\c1ccc(F)cc1)c1ccc2nc(-c3ccc(Br)cc3)[nH]c2c1	34.7% (inactive)
CC(=O)O[C@]1(C)C[C@H](O)[C@]2(O)C=CO[C@H](O[C@@H]3O[C@H](CO)[C@@H](O)[C@H](O)[C@H]3O)[C@@H]21	96.8% (inactive)
CCc1nc(N)nc(N)c1-c1ccc(Cl)cc1	62.5% (inactive)
